Measured values reported in PubChem BioAssay (Tox21).
Inconclusive results are not listed. Activity calls are given as the source filed them. Unless noted, calls come from the whole dose curve; as a rule, active = well fitted curve in the direction sought with a large enough effect in the repeat runs; inconclusive = weak or mixed curves; inactive = no such curve, though single readings can be large; an effect the other way counts as inactive or inconclusive.

Legend:
[1] = qHTS assay to identify aromatase inhibitors - cell viability counter screen (AID 743084);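 note: cells stimulated with testosterone during compound exposure; nearly all actives have a fitted effect of over 55% in size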
[2] = molecular target: Aryl hydrocarbon receptor (Homo sapiens) (UniProt P35869); experiment: qHTS assay to identify small molecule that activate the aryl hydrocarbon receptor (AhR) signaling pathway (AID 743085);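 note: HG2L7.5c1 human HepG2 liver cells with stably integrated DRE-driven firefly reporter; series mostly up to about 70 µM; nearly all actives have a fitted effect of over 15% in size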
Sequence of Aryl hydrocarbon receptor (Homo sapiens) (P35869 whole entry, looked up): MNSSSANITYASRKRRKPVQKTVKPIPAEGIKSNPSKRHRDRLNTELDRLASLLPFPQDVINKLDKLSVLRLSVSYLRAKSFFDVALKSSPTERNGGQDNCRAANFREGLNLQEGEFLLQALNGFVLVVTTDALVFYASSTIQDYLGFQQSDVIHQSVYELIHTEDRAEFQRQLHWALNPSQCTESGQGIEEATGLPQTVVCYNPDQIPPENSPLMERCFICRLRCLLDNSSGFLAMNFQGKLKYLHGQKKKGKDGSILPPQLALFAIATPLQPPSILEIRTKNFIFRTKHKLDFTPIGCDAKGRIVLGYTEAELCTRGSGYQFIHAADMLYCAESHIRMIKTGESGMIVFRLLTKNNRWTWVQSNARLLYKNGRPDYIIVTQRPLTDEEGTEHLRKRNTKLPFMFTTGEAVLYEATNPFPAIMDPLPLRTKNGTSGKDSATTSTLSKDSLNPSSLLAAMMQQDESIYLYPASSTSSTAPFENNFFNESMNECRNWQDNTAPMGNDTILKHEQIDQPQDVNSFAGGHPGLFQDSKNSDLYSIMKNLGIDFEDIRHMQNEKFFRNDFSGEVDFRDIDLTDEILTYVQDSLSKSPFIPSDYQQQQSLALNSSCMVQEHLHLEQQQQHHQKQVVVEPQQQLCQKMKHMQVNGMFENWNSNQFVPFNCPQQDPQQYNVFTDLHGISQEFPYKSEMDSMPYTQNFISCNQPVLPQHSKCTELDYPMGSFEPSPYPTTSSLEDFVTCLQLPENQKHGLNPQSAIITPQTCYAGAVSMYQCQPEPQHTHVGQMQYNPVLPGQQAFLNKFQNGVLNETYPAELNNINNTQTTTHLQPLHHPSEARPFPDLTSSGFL
Outline: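 Stably transfected human liver carcinoma cells (HG2L7.5c1; 20 DRE-firefly luciferase) were incubated 5 h, dosed, and kept 24 h at 37C. Agonism was scored from increased luciferase luminescence.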

[3] = qHTS assay to identify small molecule that activate the aryl hydrocarbon receptor (AhR) signaling pathway - cell viability counter screen (AID 743086);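 note: HepG2 liver cells carrying the AhR DRE luciferase reporter; series mostly up to about 70 µM; nearly all actives have a fitted effect of over 45% in size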
Outline: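 HepG2-AhR-luc (HG2L7.5c1) cells, 4000/well, treated 24 h at 37 C with compound; viability measured as CellTiter-Fluor fluorescence after 30 min in the same wells as the luciferase read.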

[4] = molecular target: Peroxisome proliferator-activated receptor gamma (Homo sapiens) (UniProt P37231); experiment: qHTS assay to identify small molecule agonists of the peroxisome proliferator-activated receptor gamma (PPARg) signaling pathway (AID 743094; active = well fitted activation curve with a large enough effect in the signal ratio in the repeat runs, not every such curve was filed as active; the % refers to the signal ratio)
Sequence of Peroxisome proliferator-activated receptor gamma (Homo sapiens) (P37231 whole entry, looked up): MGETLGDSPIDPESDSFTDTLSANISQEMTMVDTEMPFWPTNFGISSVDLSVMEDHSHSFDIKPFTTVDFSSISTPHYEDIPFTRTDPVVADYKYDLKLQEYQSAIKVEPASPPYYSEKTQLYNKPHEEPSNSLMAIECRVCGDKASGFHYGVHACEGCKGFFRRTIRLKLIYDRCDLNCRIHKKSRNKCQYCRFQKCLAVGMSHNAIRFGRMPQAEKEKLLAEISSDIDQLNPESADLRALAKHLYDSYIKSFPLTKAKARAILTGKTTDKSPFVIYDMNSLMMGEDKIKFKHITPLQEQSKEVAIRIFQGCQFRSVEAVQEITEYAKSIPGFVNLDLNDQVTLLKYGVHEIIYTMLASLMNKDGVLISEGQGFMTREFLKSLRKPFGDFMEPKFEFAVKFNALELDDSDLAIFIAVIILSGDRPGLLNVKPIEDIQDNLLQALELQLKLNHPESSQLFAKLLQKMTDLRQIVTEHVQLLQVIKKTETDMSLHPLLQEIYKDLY
Outline: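 Following 5 h plating at 37C, PPARg-bla HEK293H cells receive compound or DMSO for 17 h; fluorescence intensity is recorded after LiveBLAzer B/G loading for 1 h at room temperature.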

[5] = qHTS assay for small molecule agonists of the antioxidant response element (ARE) signaling pathway (AID 743202; active = well fitted activation curve with a large enough effect in the signal ratio in the repeat runs, not every such curve was filed as active; the % refers to the signal ratio)
Outline: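 Agonist mode reporter screen: HepG2 cells with ARE-controlled beta-lactamase are incubated with test compounds for 16 h at 37 C, and beta-lactamase activity is measured as fluorescence of cleaved B/G FRET substrate.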

[6] = qHTS assay for small molecule agonists of the antioxidant response element (ARE) signaling pathway - cell viability counter screen (AID 743203; calls by dose curve; note: nearly all actives have a fitted effect of over 55% in size)
Outline: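 Compounds in DMSO were pinned onto ARE-bla HepG2 cells plated 5 hrs earlier at 2,000 cells/well. Sixteen hours later at 37C/5% CO2, CellTiter-Glo was added and luminescence measured after 30 min at room temperature.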

[7] = qHTS assay for small molecule activators of the heat shock response signaling pathway - cell viability counter screen (AID 743209); note: nearly all actives have a fitted effect of over 50% in size
Outline: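 Counter screen for cytotoxicity in HeLa HSE-bla reporter cells. Treatment was 5 h at 37 C; viability was detected by luminescent ATP assay (CellTiter-Glo) in the same wells as the beta-lactamase read.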

[8] = qHTS assay to identify small molecule agonists of the peroxisome proliferator-activated receptor delta (PPARd) signaling pathway - cell viability counter screen (AID 743211); note: nearly all actives have a fitted effect of over 55% in size
Outline: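 In the same wells used for beta-lactamase reporter measurement, cytotoxicity is scored by CellTiter-Glo. HEK293H PPARd-bla cells receive compound for 17 h at 37C following a 5 h settling period.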

[9] = qHTS assay to identify small molecule antagonists of the peroxisome proliferator-activated receptor delta (PPARd) signaling pathway - cell viability counter screen (AID 743213); note: nearly all actives have a fitted effect of over 50% in size
Outline: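 HEK293H PPARd UAS-bla cells, 5 h pre-incubation, compound + L165041 300 nM final, 17 h 37 C; B/G FRET substrate 2 h RT; then CellTiter-Glo 30 min RT, luminescence.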

[10] = qHTS assay to identify small molecule agonists of the farnesoid-X-receptor (FXR) signaling pathway - cell viability counter screen (AID 743218); note: nearly all actives have a fitted effect of over 45% in size
Outline: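 After 16 h at 37 C with test compounds, FXR-bla HEK 293T cells were given LiveBLAzer B/G substrate for 2 h at RT and then CellTiter-Glo; luminescence was taken after 30 min.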

[11] = qHTS assay to identify small molecule antagonists of the farnesoid-X-receptor (FXR) signaling pathway - cell viability counter screen (AID 743221; active = well fitted cell-killing curve with a large enough effect in the repeat runs, not every such curve was filed as active; note: nearly all actives have a fitted effect of over 50% in size)
Outline: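 Here viability was scored by luminescence after CellTiter-Glo addition to wells already read for beta-lactamase. Prior treatment: compound plus CDCA (50 uM final), 16 h, 37 C, HEK 293T FXR-bla cells.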

[12] = molecular target: Vitamin D3 receptor (Homo sapiens) (UniProt P11473); experiment: qHTS assay to identify small molecule agonists of the vitamin D receptor (VDR) signaling pathway (AID 743222; calls by dose curve)
Sequence of Vitamin D3 receptor (Homo sapiens) (P11473 whole entry, looked up): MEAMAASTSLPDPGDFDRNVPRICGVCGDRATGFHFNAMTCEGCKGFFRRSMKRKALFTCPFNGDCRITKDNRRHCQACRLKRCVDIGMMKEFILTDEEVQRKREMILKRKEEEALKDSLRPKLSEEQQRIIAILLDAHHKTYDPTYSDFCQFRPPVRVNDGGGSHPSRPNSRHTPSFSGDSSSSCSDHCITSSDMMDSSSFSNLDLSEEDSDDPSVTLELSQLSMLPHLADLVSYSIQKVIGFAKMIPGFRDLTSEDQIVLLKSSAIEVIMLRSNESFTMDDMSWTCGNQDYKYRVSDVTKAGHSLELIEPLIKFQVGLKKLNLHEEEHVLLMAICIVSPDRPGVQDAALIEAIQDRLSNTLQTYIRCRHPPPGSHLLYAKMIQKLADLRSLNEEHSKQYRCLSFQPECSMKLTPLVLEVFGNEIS
Outline: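 VDR-bla cells were seeded, left 4 h, treated with compounds in DMSO for 16 h, incubated 2 h at RT with B/G FRET substrate, and read for fluorescence.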

[13] = molecular target: Vitamin D3 receptor (Homo sapiens) (UniProt P11473); experiment: qHTS assay to identify small molecule antagonists of the vitamin D receptor (VDR) signaling pathway (AID 743223; active = well fitted inhibition curve with a large enough effect in the signal ratio in the repeat runs, not every such curve was filed as active; the % refers to the signal ratio)
Outline: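 Inhibition of agonist-driven VDR signalling is scored in VDR-bla cells: 3 nM final 1alpha,25-dihydroxyvitamin D3 plus compound, 16 h at 37C, then beta-lactamase detection by FRET substrate fluorescence after 2 h.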

[14] = molecular target: Peroxisome proliferator-activated receptor gamma (Homo sapiens) (UniProt P37231); experiment: qHTS assay to identify small molecule antagonists of the peroxisome proliferator-activated receptor gamma (PPARg) signaling pathway (AID 743191; calls by dose curve; note: series mostly up to about 63 µM; nearly all actives have a fitted effect of over 30% in size)
Outline: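 GeneBLAzer PPARg UAS-bla HEK293H cells, 5 h post-plating, exposed to compounds 17 h at 37C. LiveBLAzer B/G FRET substrate added for 1 h at room temperature; beta-lactamase reporter read by fluorescence intensity.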

[15] = qHTS assay for small molecule activators of the heat shock response signaling pathway (AID 743210; active = well fitted activation curve with a large enough effect in the signal ratio in the repeat runs, with a control signal flat, not every such curve was filed as active; the % refers to the signal ratio;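 note: HeLa cells with beta-lactamase reporter driven by heat shock elements; series mostly up to about 63 µM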)
Outline: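 Quantitative high-throughput format using an engineered HeLa line in which heat shock response elements drive beta-lactamase; after 5 h with compound, cells received a B/G FRET substrate and fluorescence was read.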

[16] = qHTS assay to identify small molecule antagonists of the peroxisome proliferator-activated receptor gamma (PPARg) signaling pathway - cell viability counter screen (AID 743194); note: nearly all actives have a fitted effect of over 55% in size
Outline: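 Cytotoxicity counter screen in PPARg-bla HEK293H cells, same wells as reporter assay. Compounds plus 50 nM rosiglitazone (final) for 17 h at 37 C, then viability read by CellTiter-Glo luminescence.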

[17] = molecular target: Peroxisome proliferator-activated receptor delta (Homo sapiens) (UniProt Q03181); experiment: qHTS assay to identify small molecule agonists of the peroxisome proliferator-activated receptor delta (PPARd) signaling pathway (AID 743212; calls by dose curve)
Sequence of Peroxisome proliferator-activated receptor delta (Homo sapiens) (Q03181 whole entry, looked up): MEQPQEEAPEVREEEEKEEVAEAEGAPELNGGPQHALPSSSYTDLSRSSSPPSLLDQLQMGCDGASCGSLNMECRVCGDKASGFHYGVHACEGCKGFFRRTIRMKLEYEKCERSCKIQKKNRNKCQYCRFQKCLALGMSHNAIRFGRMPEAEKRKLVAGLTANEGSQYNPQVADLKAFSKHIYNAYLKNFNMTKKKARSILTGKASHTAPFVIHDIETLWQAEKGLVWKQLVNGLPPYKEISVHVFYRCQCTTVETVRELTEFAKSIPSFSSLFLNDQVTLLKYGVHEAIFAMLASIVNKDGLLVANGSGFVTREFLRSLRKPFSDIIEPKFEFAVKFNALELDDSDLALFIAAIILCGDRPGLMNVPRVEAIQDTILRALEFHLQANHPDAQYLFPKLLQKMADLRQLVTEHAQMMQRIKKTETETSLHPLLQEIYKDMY
Outline: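 Quantitative high-throughput agonist screen in a HEK293H beta-lactamase reporter line under UAS control. Compounds in DMSO, at 37 C. Fluorescence read after 2 h with FRET substrate at room temperature.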

[18] = molecular target: Peroxisome proliferator-activated receptor delta (Homo sapiens) (UniProt Q03181); experiment: qHTS assay to identify small molecule antagonists of the peroxisome proliferator-activated receptor delta (PPARd) signaling pathway (AID 743215; active = well fitted inhibition curve with a large enough effect in the signal ratio in the repeat runs, not every such curve was filed as active; the % refers to the signal ratio;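 note: cells stimulated with agonist L165041 at 300 nM final during compound exposure; series mostly up to about 62 µM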)
Outline: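 With L165041 present at 300 nM final, compounds were incubated 17 h at 37 C on PPARd UAS-bla HEK293H cells. A FRET-based beta-lactamase substrate was then applied for 2 h at room temperature and fluorescence intensity recorded.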

[19] = molecular target: Bile acid receptor (Homo sapiens) (UniProt Q96RI1); experiment: qHTS assay to identify small molecule antagonists of the farnesoid-X-receptor (FXR) signaling pathway (AID 743217; active = well fitted inhibition curve with a large enough effect in the signal ratio in the repeat runs, not every such curve was filed as active; the % refers to the signal ratio)
Sequence of Bile acid receptor (Homo sapiens) (Q96RI1 whole entry, looked up): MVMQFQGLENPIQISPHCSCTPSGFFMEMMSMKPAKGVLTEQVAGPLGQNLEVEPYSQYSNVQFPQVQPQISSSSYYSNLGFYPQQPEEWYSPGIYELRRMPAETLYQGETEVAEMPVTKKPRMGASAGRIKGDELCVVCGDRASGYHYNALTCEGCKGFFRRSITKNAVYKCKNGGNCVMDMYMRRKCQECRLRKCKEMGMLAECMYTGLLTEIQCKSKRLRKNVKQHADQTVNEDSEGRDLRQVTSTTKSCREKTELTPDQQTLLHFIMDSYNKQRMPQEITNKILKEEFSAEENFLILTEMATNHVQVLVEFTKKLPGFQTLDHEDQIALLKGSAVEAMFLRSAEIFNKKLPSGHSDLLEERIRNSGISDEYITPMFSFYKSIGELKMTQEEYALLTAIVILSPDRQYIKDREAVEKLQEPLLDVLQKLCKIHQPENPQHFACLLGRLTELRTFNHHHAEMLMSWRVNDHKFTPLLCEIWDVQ
Outline: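 In this cell-based antagonist screen, inhibition of CDCA-driven (50 uM final) UAS-beta-lactamase expression in HEK 293T cells was measured by FRET fluorescence following 16 h compound exposure at 37 °C.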

Measured: Potency

CO[Si](CCCNCCC[Si](OC)(OC)OC)(OC)OC
inactive: [1] | [2] | [3] | [4] | [5] | [6] | [7] | [8] | [9] | [10] | [11] | [12] | [13]

NCCNC(=O)c1ccc(Cl)cn1
inactive: [1] | [2] | [3] | [14] | [5] | [6] | [7] | [15] | [8] | [9] | [10] | [12] | [13]

C1C2OC2C2C1C1CC2C2OC12 (configuration not stated)
inactive: [1] | [2] | [3] | [16] | [5] | [6] | [7] | [15] | [9] | [10] | [11] | [12]

Fc1ccccc1-c1ccccc1
inactive: [1] | [2] | [3] | [16] | [6] | [7] | [15] | [8] | [17] | [9] | [18] | [10] | [11] | [12] | [13]

Cc1cc(C)c(NC(=O)CN(CC(=O)O)CC(=O)O)c(C)c1Br
inactive: [1] | [2] | [3] | [14] | [16] | [5] | [6] | [7] | [15] | [8] | [9] | [10] | [11] | [12]

Cc1ccccc1Br
inactive: [1] | [2] | [3] | [4] | [5] | [6] | [7] | [8] | [9] | [18] | [19] | [10] | [11] | [12] | [13]

C=C(C)[C@H]1CC=C(C)CC1
inactive: [1] | [2] | [3] | [16] | [5] | [6] | [7] | [15] | [8] | [9] | [10]

C[C@H](O)C(=O)Nc1c(I)c(C(=O)NC(CO)CO)c(I)c(C(=O)NC(CO)CO)c1I
inactive: [1] | [2] | [3] | [14] | [16] | [5] | [6] | [7] | [15] | [8] | [17] | [9] | [18] | [11] | [12]

CCCCC1CCCCC(=O)O1 (configuration not stated)
inactive: [1] | [2] | [3] | [14] | [16] | [6] | [7] | [8] | [9] | [18] | [10] | [11] | [12] | [13]
